Test results from PubChem BioAssay (NCI).
Values joined by “and” are separate entries in the source; they are usually repeats but may differ in a detail not shown here. Equal entries are not always repeated. This is part of a sample that, as a whole, favours compounds with a hit. Of some 83,000 tested, about 20% had one in any assay.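 Step 1: grow cells in 96-well plates. Step 2: add test compound at a single concentration. Step 3: incubate 48 h. Step 4: record percent growth.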 Active and inactive are the calls of the source. Rule for the calls: active = growth percent below 10; inactive = the rest.

Test system: MDA-MB-468 breast
Experiment: NCI-60 one-dose screen, 48 h (100 = growth as untreated, 0 = no growth, -100 = all killed)
Settings: 10 µM unless noted

| SMILES | growth |
| --- | --- |
| Fc1ccc2c(c1)c(-c1nc(-c3c[nH]c4ncccc34)cs1)cn2CCCCN1CCCCC1 | -56.6% (active) |
| COC1=CC(=O)OC(CCc2ccc3c(c2)OCO3)C1 (configuration not stated) | 95.9% (inactive) |
| CCCCCCCC[N+]12CN3CN(CN(C3)C1)C2 | 93.4% (inactive) |
| O=C1CN2CCC1CC2 | 104% (inactive) |
| COc1ccc(C(c2ccc(OC)cc2)C(Cl)(Cl)Cl)cc1 | 18% (inactive) |
| CC12CCC(O)CC1=CCC1C2CCC2(C)C(O)CCC12 (configuration not stated) | 99.4% (inactive) |
| CCCCN1CCCC[C@@H]1C(=O)N[C@H](C(=O)N(C)[C@H](CCc1nc(C(=O)N[C@@H](Cc2ccccc2)C[C@H](C)C(=O)OC)cs1)C(C)C)[C@@H](C)CC | -1.75% (active) |
| Cc1cc(NC(=O)NCCOc2ccc(N3C(N)=NC(N)=NC3(C)C)cc2Cl)ccc1S(=O)(=O)F | 29% (inactive) |
| COc1ccc2c(c1)c(C1(O)CC(CSC#N)OC1=O)cn2C(=O)c1ccc(Cl)cc1 (configuration not stated) | 109% (inactive) |
| O=C1OCCC1Br (configuration not stated) | 106% (inactive) |
| O=C(CCF)c1ccc(O)cc1 | 108% (inactive) |
| Cn1cc(C(=O)C[n+]2ccccc2)c2ccccc21 | 88% (inactive) |
| O=C(O)C1[O][Sb][O]C1C(=O)O (configuration not stated) | 95.7% (inactive) |
| C[CH2][Pb]([CH2]C)([CH2]C)[O]C(=O)COC | -49.3% (active) |
| CC(Oc1ccc(-c2ccccc2)cc1)C(=O)O (configuration not stated) | 94.4% (inactive) |
| COC1OC(CO)C(O)C(O)[CH]1[Hg][O]C(C)=O (configuration not stated) | 72.2% (inactive) |
| O=[N+]([O-])c1cc(Cl)c(Cl)cc1Cl | 102% (inactive) and 104% (inactive) |
| O=C(CCl)NCNC(=O)CCl | 96.8% (inactive) |
| COC(=O)[C@@]1(C)CC[C@]2(C)CC[C@]3(C)C4=CC=C5C(=CC(=O)C(O)=C5C)[C@]4(C)CC[C@@]3(C)[C@@H]2C1 | -66.9% (active) |
| COc1cc2c(cc1OCc1ccccc1)C(CC(C)C)=[N+](C)CC2 | 2.12% (active) |
| Oc1cc[c]([Hg][Cl])cc1 | 93.6% (inactive) |

| SMILES | growth |
| --- | --- |
| CCN(CC)CCn1c(=O)n(C)c2ccccc21 | 100% (inactive) |
| COc1ccc(C(=O)c2cc(OC)c(OC)c(OC)c2)cc1OC(C)=O | 43.1% (inactive) |
| O=[N+]([O-])c1ccc(Br)c([N+](=O)[O-])c1 | 34% (inactive) |
| Oc1c(Cl)cc(Cl)c2ccccc12.[Cu+2] | 101% (inactive) |
| COc1cc(C=Nc2cccc(C(=O)O)c2)ccc1N(CCCl)CCCl | 46.6% (inactive) |
| COc1ccc(CN)cc1OC | 114% (inactive) |
| O=C1C(=Cc2cn(Cc3ccccc3)c3ccccc23)C(=O)N(Cc2ccccc2)C(=O)N1Cc1ccccc1 | -71.8% (active) |
| Clc1cccc(N2COOC3(OOC2)C2CC4CC(C2)CC3C4)c1 | 77.7% (inactive) |
| COc1cc(/C=C\c2cc(OC)c(OC)c(OC)c2)cc(NS(=O)(=O)c2cccc(Cl)c2)c1OC | 47% (inactive) |
| CNCc1cccnc1 | 110% (inactive) |
| CO[C@H]1CC[C@@]2(C)C(=CC[C@@H]3[C@@H]2CC[C@]2(C)C(=O)C(=O)C[C@@H]32)C1 | 102% (inactive) |
| c1cnc2c(c1)ccc1ncccc12 | 109% (inactive) |
| O=C1C(N2CC2)=C(N2CC2)C(=O)C(N2CC2)=C1N1CC1 | 0.964% (active) |
| CCC1CN1CCCCN1CC1CC (configuration not stated) | 101% (inactive) |
| O=C(Nc1ccc(Br)cc1)c1cc(Br)cc(Br)c1O | -23.3% (active) |
| CC(=O)O[C@H]1CC[C@]2(C)[C@H]3CC[C@]4(C)[C@@H](OC(C)=O)CC[C@H]4[C@@H]3[C@@H](C)[C@]2(O)C1 | 104% (inactive) |
| CCOP(=O)(OCC)Oc1ccc(Sc2ccc(OP(=O)(OCC)OCC)cc2)cc1 | 107% (inactive) |
| COc1cc2c(c(OC)c1OC)-c1ccc(O)c(=O)cc1[C@@H](NC(C)=O)CC2 | 62.8% (inactive) |
| O=[N+]([O-])c1ccc2scc3c4ccccc4nc-3c2c1 | -84.5% (active) |
| COc1cccc2c1C(=O)c1c(O)c3c(c(O)c1C2=O)CC(O)(/C(C)=N/NC(=O)CCC(=O)N/N=C(\C)C1(O)Cc2c(O)c4c(c(O)c2C(OC2CC(N)C(O)C(C)O2)C1)C(=O)c1c(OC)cccc1C4=O)CC3OC1CC(N)C(O)C(C)O1 (configuration not stated) | -35.7% [5 µM] (active) |
| C/C=C/CC(C)C(O)[C@H](NC(=O)[C@@H]1CCCN1C(=O)C(C)(C)NC(=O)CCCCCCCCC)C(=O)N[C@@](C)(CC)C(=O)N[C@@H](CCC(N)=O)C(=O)N[C@H](CCC(N)=O)C(=O)NC(C)(C)C(=O)NC(C)(C)C(=O)N[C@@H](CCC(N)=O)C(=O)N[C@H](CC(C)C)C(=O)N[C@H](CO)CC(C)C (some centres not stated) | -53.4% (active) and 16.1% (inactive) |
